HP1b chromo inh – HTS for Inhibitors of HP1-beta Chromodomain Interactions with Methylated Histone Tails; AlphaScreen HP1-beta / biotin-H3K9me3 peptide binding; Potency, µM (highest dose often 114 µM), usual class: inhibitors; actives 0.56% (n = 390,000); AID 540317, 2011; note: nearly all actives have a fitted effect of over 70% in size
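HP1-beta protein (50 nM final) preincubated 30 min at room temperature with biotinylated H3(1-18)K9me3 peptide (50 nM) in PBS pH 7.4, 0.01% Tween-20, then compound added for 30 min. AlphaScreen streptavidin donor/nickel chelate acceptor beads (10 ug/mL final), 30 min dark, luminescence read.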
G9a inh – qHTS Assay for Inhibitors of Histone Lysine Methyltransferase G9a | Histone-lysine N-methyltransferase EHMT2 (Homo sapiens), Q96KQ7 | G9a H3K9 monomethylation, AlphaScreen, 2 h | Potency, µM (top dose mostly 102 µM), hits mostly inhibitors | actives 8.8% (n = 350,000); note: nearly all actives have a fitted effect of over 75% in size
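G9a (20 nM) was preincubated 15 min with compound, then reacted 2 h at room temperature with 500 nM biotin-H3K9 peptide and 20 µM SAM. Monomethyl-H3K9 detected by AlphaScreen using anti-H3K9me1 antibody.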
BAZ2B block – qHTS Assay for Inhibitors of BAZ2B; AID 504333, 2011; Potency, µM (highest dose often 114 µM), most hits filed as inhibitors; Bromodomain adjacent to zinc finger domain protein 2B (Homo sapiens), Q9UIF8; AlphaScreen BAZ2B-H3K14Ac peptide displacement; actives 4.4% (n = 360,000); note: nearly all actives have a fitted effect of over 60% in size
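Complex of BAZ2B and biotin-H3K14Ac (50 nM apiece) forms over 30 min at RT, then faces library compounds up to 110 uM for another 30 min; AlphaScreen beads added, 20 min dark incubation, luminescence read.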
JMJD2A Tudor – qHTS Assay for Inhibitors of JMJD2A-Tudor Domain | Potency, µM (series often up to 114 µM), usual class: inhibitors | AlphaScreen JMJD2A-Tudor / H3K4me3 peptide binding | Lysine-specific demethylase 4A (Homo sapiens), O75164 | actives 4.4% (n = 390,000) | AID 504339, 2011; note: nearly all actives have a fitted effect of over 50% in size
Sfp PPTase inh – qHTS Assay for Inhibitors of Bacillus subtilis Sfp phosphopantetheinyl transferase (PPTase). AID 1490, 2009. Biochemical Sfp PPTase activity, qHTS. actives 3.5% (n = 310,000). Potency, µM, actives largely listed as inhibitors;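 note: the enzyme is Sfp with the accession as filed and its product quenches rhodamine fluorescence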
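After 15 min at room temperature with compound, 15 nM Sfp received 5 uM rhodamine-CoA plus 12.5 uM BHQ-2-ybbR (50 mM Hepes pH 7.6, 10 mM MgCl2). Rate came from the fluorescence difference over 30 min, ex 525/em 598 nm.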
Each line names hits and unclear results; the compound was inactive in the other large screens. In the library only some 12% were active in any assay of this set; here they are far more common. Calls come from the whole dose curve; as a rule, active = well fitted curve in the direction sought with a large enough effect; inconclusive = small, poorly fitted or top-dose-only effect, or another doubt; inactive = no such curve, though single readings can be large; an effect the other way counts as inactive or inconclusive.

O=C1CC(c2ccc(S(=O)(=O)Nc3cc(C(F)(F)F)cc(C(F)(F)F)c3)cc2)CN1 (configuration not stated)	none
CCOc1ccc(S(=O)(=O)Nc2cc3c(C(=O)OC)c(COC)oc3c3ccccc23)cc1	none (no result: Sfp PPTase inh)
N#Cc1ccc(C(=O)CN2CCN(c3ccccc3)CC2)cc1	G9a inh 28µM
Nc1ncnc2c(C3OC(CO)C(O)C3O)scc12 (configuration not stated)	none (no result: G9a inh, BAZ2B block, Sfp PPTase inh)
CCN1C(=O)/C(=C2\SC(=S)N(NC(=O)c3cccnc3)C2=O)c2ccccc21	G9a inh 40µM, BAZ2B block inconclusive, JMJD2A Tudor inconclusive
CC(C)c1onc(C(=O)N2C(C)CCCC2C)c1[N+](=O)[O-] (configuration not stated)	none
O=C(/C=C/c1ccccc1)NCC1(c2ccccc2)CCOCC1	none
O=C(/C=C/c1ccco1)N/C(=C\c1ccco1)C(=O)NCCc1nc2ccccc2[nH]1	G9a inh 44.7µM, BAZ2B block inconclusive, JMJD2A Tudor inconclusive, Sfp PPTase inh 50.1µM
Cc1cc(N2C(=O)C(O)=C(C(=O)c3ccc(C)o3)C2c2ccc([N+](=O)[O-])cc2)no1 (configuration not stated)	G9a inh 45µM
CN(C)c1ccc(NC(=O)c2ccc(N3CCOCC3)nc2)cc1	G9a inh 7.9µM, BAZ2B block inconclusive, JMJD2A Tudor inconclusive, Sfp PPTase inh inconclusive
COc1cccc(CNC(=O)CSCC(=O)Nc2cc(C)on2)c1	G9a inh inconclusive (no result: Sfp PPTase inh)
CC(=O)N1CCc2[nH]c3ccc(C)cc3c2C1	BAZ2B block 56.2µM
O=C1CSC(=S)N1N=Cc1c(O)ccc2ccccc12	HP1b chromo inh inconclusive, JMJD2A Tudor 50.1µM (no result: G9a inh, BAZ2B block, Sfp PPTase inh)
NS(=O)(=O)c1cc2c(cc1Cl)NC(CSCc1ccccc1)=NS2(=O)=O	BAZ2B block 89.1µM, Sfp PPTase inh inconclusive
N/C(COc1ccc(Cl)cc1)=N\NS(=O)(=O)c1ccccc1	none
COc1ccccc1Nc1nc(NCCO)c2ccccc2n1	none (no result: HP1b chromo inh, JMJD2A Tudor)
Cc1cc(C(=O)O)ccc1-n1c(C)cc(C=C2C(=O)c3ccccc3C2=O)c1C	G9a inh 28µM, JMJD2A Tudor inconclusive
CC(NC(=O)COc1cccnc1[N+](=O)[O-])c1ccc(Cl)cc1 (configuration not stated)	none
NC(=O)c1ccccc1NCC(=O)c1ccc(Cl)cc1	none
COC(=O)c1noc(C)c1-c1ccnn1C(=O)c1ccc(C)cc1	none (no result: G9a inh)
COc1ccc(C(=O)N/C(=C/c2cccs2)C(=O)NCCCn2ccnc2)cc1OC	none
CC1C(C#N)=C(N)OC2=C1C(=O)CC(c1ccccc1)C2 (configuration not stated)	none
Oc1ccc(-c2sc(Nc3ccccc3)n[n+]2-c2ccc(F)cc2)cc1	G9a inh 35µM, BAZ2B block inconclusive
O=C(CSc1nc2ccccc2nc1Cc1ccc(Cl)cc1)Nc1ccc2c(c1)OCO2	none (no result: Sfp PPTase inh)
CC(C)(c1ccc(O)cc1)c1ccc(O)cc1	none
Cc1cc(N2CCN(C)CC2)nc2ccc(NC(=O)CCC(=O)NCCC3=CCCCC3)cc12	none (no result: G9a inh, BAZ2B block, Sfp PPTase inh)
Cc1cc(Oc2nc3ccccn3c(=O)c2/C=C(\C#N)c2nc3ccccc3s2)ccc1Cl	G9a inh 10µM (no result: Sfp PPTase inh)
Cc1ccc(NCc2ccncc2)c(Br)c1	HP1b chromo inh 28µM, BAZ2B block 22µM, JMJD2A Tudor 1.6µM, Sfp PPTase inh inconclusive (no result: G9a inh)
CCCCC(C(=O)N/N=C/c1ccccn1)C(=O)N/N=C/c1ccccn1	G9a inh inconclusive, Sfp PPTase inh 35µM
Cc1ccc(CN(Cc2ccco2)C(=O)COc2c(C)cc(C)cc2C)cc1	none (no result: Sfp PPTase inh)
CCOC(=O)c1nnsc1Nc1ccc(C)c(C)c1	G9a inh 7.1µM
Cc1nc2nc(-c3ccc(Cl)cc3Cl)nn2c(C)c1CCC(=O)Nc1ccc(F)cc1	none (no result: Sfp PPTase inh)
COc1ccc(NC(=S)N2CCc3ccccc32)cc1OC	G9a inh 50µM, BAZ2B block inconclusive
O=C(CCc1c[nH]c2ccccc12)NCc1ccc2c(c1)OCO2	G9a inh 56µM, BAZ2B block inconclusive
CCOC(=O)c1sc2ncnc(Nc3cccc(C(=O)O)c3)c2c1C	none (no result: G9a inh)
CCC(=O)Nc1sc(Cc2ccc3c(c2)OCO3)c(C)c1C(N)=O	G9a inh 10µM, Sfp PPTase inh 39.8µM
CCOC(=O)C1CCN(Cc2ccc(C(=O)OC)cc2)CC1	G9a inh inconclusive, BAZ2B block 50µM, JMJD2A Tudor 5.6µM
CN(C)c1ccc(CN(CC2CCCO2)C(=O)COc2ccc(Cl)cc2)cc1 (configuration not stated)	HP1b chromo inh inconclusive, G9a inh 14µM, BAZ2B block 32µM, JMJD2A Tudor 45µM (no result: Sfp PPTase inh)
COC(=O)c1ccc2c(=O)n(CCN3CCOCC3)c(SCC(=O)Nc3ccc(OC)cc3OC)nc2c1	HP1b chromo inh inconclusive, JMJD2A Tudor 45µM
O=C(CSc1ccc2ccccc2n1)c1ccccc1	none (no result: G9a inh)
O=C1CN=C(Nc2ccccc2Cl)N1Cc1ccc2c(c1)OCO2	G9a inh inconclusive, JMJD2A Tudor 89µM
CCOc1ccc(S(=O)(=O)N2CCC(C(=O)N3CCN(c4ccccc4F)CC3)CC2)cc1C	none (no result: G9a inh)
COc1ccc(OCc2nc3c4cc(OC)c(OC)cc4nc(=S)n3[nH]2)cc1	G9a inh 1µM
CC(C)C[C@@H](CN)NC(=O)c1nc[nH]c1C(=O)N[C@@H](CC(C)C)C(=O)CNC[C@H](C)NC(=O)c1nc[nH]c1C(=O)N[C@@H](CC(=O)O)C(=O)O	JMJD2A Tudor 79µM (no result: G9a inh, BAZ2B block, Sfp PPTase inh)
CCc1ccc(CCC(=O)Nc2nccs2)o1	G9a inh inconclusive, Sfp PPTase inh 8.9µM
CCN1CCN(CCNC(=O)c2ccc(/C=C3\Sc4ccccc4N(Cc4ccccc4F)C3=O)cc2)CC1	G9a inh 50µM, BAZ2B block inconclusive, JMJD2A Tudor 56µM, Sfp PPTase inh 79µM
COc1cc(/C=N/NC(=O)Cc2ccc(Br)cc2)cc(OC)c1O	G9a inh 50.1µM
COc1ccnc2c1c(=O)n(Cc1ccc(Cl)cc1Cl)c(=O)n2C	none
Cc1ccc(C(=O)N2CC(=O)Nc3ccc(C)cc3C2c2ccccc2)cc1 (configuration not stated)	none
O=C(c1ccco1)[C@@H]1[C@@H]2C(=O)N(c3ccc(F)cc3)C(=O)[C@@H]2[C@H]2C=Cc3ccccc3N21	G9a inh 6.31µM, JMJD2A Tudor inconclusive, Sfp PPTase inh 50.1µM
CCN1CCCC1CNCc1ccc(OCc2ccc(Cl)nc2)c(OC)c1 (configuration not stated)	G9a inh inconclusive
CC(=O)N1CCc2c(sc(NC(=O)Cc3ccc(F)cc3)c2C#N)C1	none
Cc1noc(/C=C/N(C)C)c1S(=O)(=O)N1CCCC(C(=O)Nc2ccccc2F)C1 (configuration not stated)	BAZ2B block inconclusive
COC(=O)c1sc(NC(=O)Cc2cccs2)nc1C	G9a inh 28µM
CCOC(=O)c1cc(S(=O)(=O)N2CCN(c3ccc(C(C)=O)cc3)CC2)[nH]n1	G9a inh 12.6µM, BAZ2B block inconclusive (no result: Sfp PPTase inh)
